BaF3 parental – parental Ba/F3 viability inhibition as JAK2V617F counter-screen. CellTiter-Glo ATP luminescence. inhibition, % at 5.6 µM. 220,000 compounds, 1.1% hits;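 active = inhibition above a per-campaign cutoff, the mean inhibition of all tested compounds plus 3 SD, cut at about 27% in these data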
Ba/F3 V617F tox – reduce viability of Ba/F3 cells dependent on JAK2V617F; 220,000 compounds, 1.1% hits; inhibition, % at 5.6 µM; Ba/F3 EpoR-JAK2V617F viability, ATP luminescence;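 active = inhibition above the campaign mean plus 3 SD over all tested compounds, cut at about 24% in these data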;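 note: cytokine-independent growth of Ba/F3 cells driven by EpoR plus mutant JAK2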
APP transl inh – APP translation inhibition; SH-SY5Y APP 5'UTR-luciferase reporter, luminescence; inhibition, % at 2 µM; 190,000 compounds, 0.82% hits; AID 1285;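 active = inhibition above a set limit, derived from the sample mean plus 3 SD, cut at about 45% in these data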
aSyn 5UTR inh – 5' untranslated region of α-synuclein, MLPCN primary screen | alpha-synuclein 5'UTR reporter, inhibitor activity | inhibition, % (tested at 7.5 µM) | 300,000 compounds, 0.82% hits; in the data active = inhibition above about 60%;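 note: H4 neuroglioblastoma cells stably carrying SNCA 5'UTR luciferase fusion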
IEC-6 tox-1 – IEC-6 cytotoxicity, counter-screen for KLF5 inhibitors. inhibition, % at 5 µM. 290,000 compounds, 0.78% hits. luminescence viability
KLF5 inh – suppresses KLF5 promoter-driven expression; inhibition, % at 5 µM; DLD-1 KLF5 promoter-luciferase reporter, luminescence; 290,000 compounds, 0.23% hits;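 active = inhibition above a per-plate limit of that plate's mean compound inhibition plus 3 SD, cut at about 60% in these data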;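 note: higher means less KLF5 promoter-driven luciferase light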
KLF5 confirm – KLF5 inhibition, confirmation assay; DLD-1 KLF5 promoter firefly luciferase reporter, luminescence; 610 compounds, 79% hits; inhibition, % at 4 µM; shares compounds with KLF5 inh;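 active = inhibition above a set limit taken from the earlier primary screen, cut at about 63% in these data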
IEC-6 tox-2 – rat IEC-6 cytotoxicity, KLF5 inhibitor counter-screen | 610 compounds, 56% hits | AID 1905 | inhibition, % at 4 µM | IEC-6 rat intestinal cells, viability luminescence | shares compounds with KLF5 inh; in the data active = inhibition above about 23%;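 note: cells exposed to compounds for 48 hours before viability read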
IEC-6 cytotox cf – confirmation of cytotoxic compounds in rat IEC-6 intestinal epithelial cells; shares compounds with IEC-6 tox-1; IEC-6 rat intestinal epithelial viability, luminescence; inhibition, % at 5 µM; 1,900 compounds, 63% hits
Hits are given with their value; n = inactive; x = no result shown. Most compounds without a hit are left out; they make up all but 2.2% or so of the library. Cut-off read from the data, not from the text of the source, unless noted: active = inhibition above about 22%; inactive = the rest.

SMILES | BaF3 parental | Ba/F3 V617F tox | APP transl inh | aSyn 5UTR inh | IEC-6 tox-1 | KLF5 inh | KLF5 confirm | IEC-6 tox-2 | IEC-6 cytotox cf
CN1Cc2cc(C(=O)c3cc(Cl)cc(CSc4ncccn4)c3O)cnc2NC1=O | 74.8 | 70.8 | 95.5 | 78.7 | 72.9 | 75.2 | 84.9 | 59.2 | 66.2
CCOC(=O)c1[nH]c2c(c1C)C(=O)CC(c1ccco1)C2 (stereo not drawn) | 88.0 | 87.1 | 95.8 | 73.3 | 88.6 | 82.6 | 90.3 | 66.0 | 63.1
CC1CCN(Cc2c(C(=O)N/N=C/c3ccccc3O)nnn2-c2nonc2N)CC1 | x | x | x | 65.5 | 47.2 | 70.2 | 85.1 | n | 41.8
Cc1cccc(-c2noc(CNS(=O)(=O)c3ccccc3)n2)c1 | x | x | x | n | n | n | x | x | x
Cc1ccc(S(=O)(=O)Cc2ccc(C(=O)N3CCN(c4cccc(C)c4C)CC3)o2)cc1 | x | x | x | 88.5 | 77.2 | 64.0 | 68.0 | 56.8 | 56.4
CCOc1ccc(C(=O)NC(C(=O)NCCc2ccc(OC(F)F)cc2)C(C)C)cc1 (stereo not drawn) | x | x | x | n | n | n | x | x | x
O=C(N/N=C/c1cc(Br)ccc1OC(=O)c1ccc(Br)cc1)c1ccncc1 | x | x | x | n | 97.0 | 77.8 | 89.6 | n | 23.6
COCCn1c(C)cc(C2=NNC(=Nc3ccc(Cl)cc3Cl)SC2)c1C | n | n | n | n | n | n | x | x | x
Cc1c(C(=O)OCc2ccccc2)[nH]c2c1C(=O)CC(c1ccco1)C2 (stereo not drawn) | 73.2 | 68.0 | 94.3 | n | 80.7 | 77.2 | 80.5 | 56.0 | 52.4
COc1ccc(C(=O)COC(=O)c2ccc(N(C)C)cc2)cc1 | n | n | n | n | n | n | x | x | x
COc1ccc(-c2nn(-c3ccccc3)cc2/C=N/NC(N)=S)cc1OC | 82 | 82 | 95 | 90 | 72 | 69 | 71 | 59 | 62
Cc1cccc(N2CCN(C(=O)c3c(-c4ccccc4Cl)noc3C)CC2)c1C | x | x | x | n | 73.4 | 77.3 | 75.7 | 56.5 | 55.3
CSc1ccc(CN(C)C(=O)c2cccc(S(=O)(=O)N3CCN(Cc4ccccc4)CC3)c2)cc1 | x | x | x | n | x | x | x | x | x
O=C(COC(=O)c1cccc(Br)c1)Nc1ccc2[nH]c(=O)[nH]c2c1 | x | x | x | n | x | x | x | x | x
O=C(N/N=C/c1cc(Br)ccc1O)c1ccncc1 | n | n | x | n | 22.2 | 83.9 | 89.4 | n | 28.6
O=C(Cn1ncc2c(=O)oc3ccccc3c21)NCc1cccnc1 | n | n | n | n | n | n | x | x | x
Cc1c(/C=N\NC(=O)C2COc3ccccc3O2)c2ccccc2n1C (stereo not drawn) | 75.7 | 77.6 | 91.4 | 102.0 | 80.1 | 74.3 | 82.3 | 75.5 | 61.4
CCN(CC)c1ccc(/C=N/N=C(N)N)c(O)c1 | 75.3 | 78.3 | 92.2 | 86.9 | 68.9 | 74.7 | 77.3 | 66.6 | 56.9
O=C(N/N=C/c1ccccc1O)c1ccc2c(c1)OCO2 | x | x | x | n | 76.4 | 71.9 | n | n | n
Cc1ccnc2nc(C(=O)OCC(=O)c3c[nH]c4ccccc34)nn12 | n | n | x | n | n | n | x | x | x
Cc1c(C(=O)OCCOC(C)C)[nH]c2c1C(=O)CC(c1ccco1)C2 (stereo not drawn) | 85.8 | 80.7 | 96.1 | n | 89.1 | 76.9 | 85.2 | 67.0 | 60.1
Cc1ccc(S(=O)(=O)NC(CC(=O)n2nc(C)cc2C)c2ccccc2)cc1 (stereo not drawn) | n | n | n | n | n | n | x | x | x
Cc1ccc(C(=O)c2cc([N+](=O)[O-])ccc2N2CCOCC2)c(C)c1 | 83.8 | 75.5 | 94.0 | 97.7 | 90.6 | 73.6 | 83.8 | 70.2 | 58.8
COc1ccc2[nH]c(C(=O)N/N=C/c3ccc(OC)c(O)c3)cc2c1 | x | x | x | n | 30.3 | 65.0 | 68.6 | n | n
O=C(Cc1n[nH]c(=O)c2ccccc12)OCC(=O)c1ccc2c(c1)OCCO2 | 82.2 | 83.5 | 94.6 | 80.4 | 89.4 | 77.0 | 65.4 | 71.5 | 60.3
SMILES | BaF3 parental | Ba/F3 V617F tox | APP transl inh | aSyn 5UTR inh | IEC-6 tox-1 | KLF5 inh | KLF5 confirm | IEC-6 tox-2 | IEC-6 cytotox cf
Cc1cc(C(C)(C)C)ccc1OCCCCN1CCCC1 | n | n | n | n | n | n | x | x | x
Cc1csc2nc(O)c(C(=O)NCc3ccc4c(c3)OCO4)c(=O)n12 | x | x | x | n | x | x | x | x | x
COc1ccc(/C=C/C(=O)c2cc(F)ccc2OC(=O)c2ccccc2OC)cc1OC | n | n | 88.7 | 68.0 | 52.4 | 69.9 | 84.2 | 39.8 | 41.4
CSc1ccc(CCNC(=O)c2cc(-c3ccccc3)c(N3CCOCC3)s2)cc1 | x | x | x | n | n | n | x | x | x
COc1ccc(CCC(N)=O)cc1OC | n | n | n | n | n | 70.4 | n | n | x
O=C(N/N=C/c1cc([N+](=O)[O-])ccc1O)c1cccc(N2CCCC2=O)c1 | x | x | x | n | n | n | x | x | x
Cc1ccc(NC(=O)c2cc(N3C(=O)CCC3=O)ccc2N2CCOCC2)cc1 | n | n | n | n | n | n | x | x | x
OCCCN=c1cc(-c2ccccc2)oc2ccc(Cl)cc12 | n | n | n | n | n | n | x | x | x
Cc1ccc(C(=O)Nc2nc3ccccc3[nH]2)cc1 | x | x | x | 68.1 | n | 85.6 | 66.0 | n | x
c1ccc(-c2noc(-c3ccc4ccccc4c3)n2)nc1 | n | n | 48.6 | 113.1 | n | 81.6 | 106.0 | n | x
O=C1OC(/C(=C\Nc2ccc(F)cc2F)[N+](=O)[O-])c2ccccc21 (stereo not drawn) | n | n | n | n | n | n | x | x | x
Fc1ccc(-c2csc3[n+]2CCS3)cc1 | n | n | n | n | n | n | x | x | x
Cc1nn(-c2ccccc2)c(C)c1/C=N/NC(=O)c1cc(-c2ccccc2)n[nH]1 | 78.4 | 70.8 | 95.0 | 82.1 | 76.8 | 62.9 | 84.2 | 65.4 | 58.2
COc1ccc(C2CC(c3cccs3)=NN2C(=O)CCl)cc1OC (stereo not drawn) | x | x | x | n | n | n | x | x | x
COc1ccc(NS(=O)(=O)c2cc(C)ccc2NC(=O)c2cc(C)oc2C)cc1 | 79 | 75 | 95 | 103 | 82 | 62 | 81 | 62 | 62
COc1ccc(-c2n[nH]c3c2CN(C(=O)c2ccc(OC)c(OC)c2)CC3)cc1 | x | x | x | n | 40.1 | n | x | x | n
CC(=O)NC(c1ccc(C(C)C)cc1)c1ccc2cccnc2c1O (stereo not drawn) | x | x | x | 67 | 70 | 81 | 82 | 83 | 83
Cc1ccc(CNC(=O)CSCc2ccc(F)cc2)cc1 | n | n | n | n | n | n | x | x | x
O=C(/C=C/c1ccccc1)c1ccc2c(c1)OCCCCO2 | n | n | n | n | n | n | x | x | x
COCCCN=C1NN=C(c2cc(C)n(-c3ccccc3F)c2C)CS1 | n | n | n | n | n | n | x | x | x
COCCN1CCN(C(=O)C2CCC(=O)N(CCc3ccccc3)C2)CC1 (stereo not drawn) | x | x | x | n | n | n | x | x | x
CCc1ccc(-c2cn3nc(-c4ccccc4)cnc3n2)cc1 | n | n | x | n | n | n | x | x | x
Cc1cccc(NS(=O)(=O)c2cc([N+](=O)[O-])ccc2C)n1 | n | n | n | n | n | n | x | x | x
